This is part of a sample that, as a whole, favours compounds with a hit. Of some 83,000 tested, about 20% had one in any assay.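 Compound tested at a single concentration for 48 hours in 96-well plates; a percent growth value below 10 was scored as active.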 Unmarked numbers belong to inactive results. Calls of active or inactive are those of the source.

This assay relates to HL-60(TB) leukemia. In words: NCI-60 one-dose screen, 48 h (100 = growth as untreated, 0 = no growth, -100 = all killed). To be noted: 10 µM unless noted.
For the molecule `CC(C)NC(=O)OCc1c(COC(=O)NC(C)C)c(-c2ccc(Cl)c(Cl)c2)n2c1SCC2`, the growth was 7.43% (active).
The value for `Cc1ccccc1NC(=O)N/C(N)=N/c1nc(-c2cccc([N+](=O)[O-])c2)cs1` was 6.06% (active); that for `COc1ccc2[nH]c(-c3ccc(Cl)cc3)cc(=O)c2c1` was 75.7%.
The value for `COc1cc(NC(=O)c2cc(OC)c3ccn(C)c3c2)cc2c1C[C@]1(C)CC[C@@H](O)C(C)(C)[C@H]1O2` was 31.5%; that for `COC(=O)c1nc(-c2ccc(C)cc2)oc1S(=O)(=O)c1ccc(Cl)cc1` was 51.8%.
The value for `NC(=O)c1cc(Cl)ccc1NC(=O)/C=C/c1ccccc1` was -30.8% (active); that for `COc1ccc2c(c1)C/C(=C\c1cc(-c3cc(OC)c(OC)c(OC)c3)n[nH]1)C2=O` was 79%; that for `CC1=NN(c2cccc(Cl)c2)C(=O)/C1=C\c1cn(CC(O)CN2CCCCC2)c2ccccc12` (stereo not given) was 25.7%.
Turning to `O=c1[nH]nc(SC2CCCCC2)c(=O)[nH]1`, the growth is 108%.
The value for `CCOC(=O)c1sc2ncnc(Nc3ccc4c(cnn4C(=O)Nc4ccccc4)c3)c2c1C` was 90.9%.
Regarding `CCC[S@](=O)c1ccc2nc(NC(=O)OC)[nH]c2c1`, the growth was 77.1%.
Consider `O=C(CC1Sc2ccccc2NC1=O)NNc1ccc(F)cc1` (stereo not given), for which the growth is 14.3%.
As for `C=C(C)[C@@H]1CC[C@]2(C(=O)N3CCCNCC3)CC[C@]3(C)[C@H](CC[C@@H]4[C@@]5(C)CCC(=O)C(C)(C)[C@@H]5CC[C@]43C)[C@@H]12`, the growth was 67.4%.
To `CCN1C(=O)N(c2ccccc2)C2Nn3c(s/c(=C4\C(=O)N(C(C)C)c5ccccc54)c3=O)=NC21` (stereo not given) belongs 97.8%; to `COc1ccc2c(c1)OC(N)=C(C#N)C2c1ccc(F)cc1` (stereo not given), -14.7% (active).
The value for `Nc1ccc(Sc2ccc3c4c2cccc4c(=O)n2c4ccccc4nc32)cc1` was 18.2%; that for `C[C@@]1(CCC#N)[C@H]2CC[C@@H]3[C@H]4[C@H](C(=O)/C=C/c5cccnc5)CC[C@]4(C#N)CC[C@@]3(C)[C@]2(C)CC[C@H]1C(=O)/C=C/c1cccnc1` was 46%.
For the molecule `CCCC(=O)NNc1[nH]c(-c2ccc(OC)cc2)cc1C(=O)OCC`, the growth is -27.7% (active).
The value for `NCCCOc1cc(Cl)ccc1NC(=O)c1cc2ccccc2cc1OCCCN` was -73% (active); that for `Cc1ccc2oc3nc(C)c(C(=O)NCc4ccccc4)cc3c(=O)c2c1` was 73.4%.
Consider `CCOC(=O)C/C(=C\c1ccccc1)C(C)=O`, for which the growth was 98.5%.
In the case of `CC(C)C[C@H](NC(=O)[C@H](Cc1cccc2ccccc12)NS(=O)(=O)c1cccc2cccnc12)B(O)O`, the growth was -17.2% (active).
On to `NC(=O)C1=C[C@H]2[C@H]3C=C[C@@]2(O)C(=O)O[C@@H]3O1`, for which the growth was 41.6%.
To `CN1CCn2c(c(Sc3ccc(C(=O)NO)cc3)c3ccccc32)C1=O` belongs -1.35% (active).
The value for `O=S(=O)(O)c1cnccn1` was 95.3%.
In the case of `COc1ccc2c(c1)c(CC(=O)[Se]C)c(C)n2C(=O)c1ccc(Cl)cc1`, the growth is -38.9% (active).
The value for `COc1ccc(/C=C(/C2=NCCN2)n2ccc3ccccc32)cc1` was 92%; that for `Cc1nc([P+](c2ccccc2)(c2ccccc2)c2ccccc2)c(N2CCCCC2)o1` was -2.68% (active); that for `COc1ccc(S(=O)(=O)Nc2cc(/C=C\c3cc(OC)c(OC)c(OC)c3)cc(OC)c2OC)cc1OC` was 2.73% (active).
Regarding `OC(CCCCCCCCC(O)CN1CCc2ccccc2C1)CN1CCc2ccccc2C1` (stereo not given), the growth was 95.1%.
To `Cc1nc2oc3ccccc3c(=O)c2cc1C(=O)NCc1ccccc1` belongs 69.5%.
Regarding `c1csc(-c2[nH]nc3c2CCc2ccccc2-3)c1`, the growth was 132%.
To `COc1ccc(C/C(C)=C(\c2ccc(Cl)cc2)c2ccc(OCCCN(C)C)cc2)cc1` belongs 69.9%; to `COc1nc2c(c(=O)n1C)CN(c1ccccc1)C(=O)CN2C`, 93% [100 µM].
The value for `COc1ccccc1Cn1cc2c(c1)-c1oncc1CC2` was 1.41% (active); that for `COc1cc(Nc2ncc(F)c(Nc3ccc4c(n3)NC(=O)C(C)(C)O4)n2)cc(OC)c1OC` was 103%; that for `CCCc1cccc(CCC)c1NC(=O)Nc1cc(Cl)cc(Cl)c1` was 101%.
To `COc1cc(/C(C)=C(\c2ccc(Cl)cc2)c2ccc(OCCN(C)C)cc2)ccc1F` belongs 54.4%.
As to `CNC1(C#N)CCN(Cc2ccccc2)CC1`, the growth is 168%.
The value for `CNC1=CC(=O)c2c(C(=O)OC)c(C)[n+]([O-])c(C)c2C1=O` was 29%.

The values above are taken from PubChem BioAssay (NCI).
